In paper PMC4336329 (PLoS ONE, 2015):
Out of some 310,000 compounds screened, about 14,000 (4.5%) showed an effect of 50% or more. Effects have a minus sign here. The entries come from a sample that favours strong results as a whole.

The compounds below were run against human ether-à-go-go-related gene (hERG) potassium channel (human, UniProt Q12809) (assay: primary screen, population patch clamp on CHO cells stably expressing hERG; higher = less effect of the substance).
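Further: peak tail current of the secondary pulse compared with the same well before compound.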

human ether-à-go-go-related gene (hERG) potassium channel, sequence (Q12809 whole entry, looked up): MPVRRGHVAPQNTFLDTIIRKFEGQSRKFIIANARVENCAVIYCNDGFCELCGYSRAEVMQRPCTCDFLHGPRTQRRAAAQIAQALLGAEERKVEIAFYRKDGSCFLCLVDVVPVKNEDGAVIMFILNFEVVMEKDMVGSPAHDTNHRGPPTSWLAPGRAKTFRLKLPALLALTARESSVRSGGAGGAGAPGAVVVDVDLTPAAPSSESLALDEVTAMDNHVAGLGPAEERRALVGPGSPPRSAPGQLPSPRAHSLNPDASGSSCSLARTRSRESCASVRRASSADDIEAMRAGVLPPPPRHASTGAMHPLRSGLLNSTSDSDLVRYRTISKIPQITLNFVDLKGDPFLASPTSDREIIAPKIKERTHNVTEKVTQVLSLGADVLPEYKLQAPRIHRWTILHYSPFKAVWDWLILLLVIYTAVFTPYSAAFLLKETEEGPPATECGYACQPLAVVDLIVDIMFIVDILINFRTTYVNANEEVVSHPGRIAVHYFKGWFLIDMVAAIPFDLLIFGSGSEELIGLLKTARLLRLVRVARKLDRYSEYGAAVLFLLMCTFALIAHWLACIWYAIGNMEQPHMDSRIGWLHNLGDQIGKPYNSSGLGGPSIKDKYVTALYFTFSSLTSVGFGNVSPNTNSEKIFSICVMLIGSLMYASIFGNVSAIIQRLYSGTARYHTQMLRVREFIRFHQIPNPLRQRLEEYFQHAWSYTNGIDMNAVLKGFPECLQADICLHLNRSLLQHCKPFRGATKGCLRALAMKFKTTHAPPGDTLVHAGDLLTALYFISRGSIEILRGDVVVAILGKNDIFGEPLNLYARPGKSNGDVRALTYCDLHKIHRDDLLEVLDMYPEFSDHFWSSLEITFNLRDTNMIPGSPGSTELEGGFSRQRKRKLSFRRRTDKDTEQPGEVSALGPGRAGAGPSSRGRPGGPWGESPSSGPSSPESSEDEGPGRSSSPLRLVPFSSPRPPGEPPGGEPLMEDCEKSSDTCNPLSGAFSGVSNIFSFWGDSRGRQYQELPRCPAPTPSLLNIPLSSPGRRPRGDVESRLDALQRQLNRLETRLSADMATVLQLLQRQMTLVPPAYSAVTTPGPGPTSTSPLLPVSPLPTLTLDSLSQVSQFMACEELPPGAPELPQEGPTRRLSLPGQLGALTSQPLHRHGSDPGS

Point of comparison: `COCCN(Cc1cc2cc3c(cc2nc1Cl)OCO3)C(=O)Nc1ccc(F)cc1`, “hERG current change (%, negative = inhibition) at 10uM” value -30%. Against it:
- O=C1CC(Cc2ccc(Cl)cc2)C(=O)N1c1ccccn1 (stereo not shown) — higher, 1.83%
- CCOc1ccc(NC(=O)[C@@H](NC(=O)c2ccccc2)[C@@H](C)CC)cc1 — higher, 2.26%
- CCC(C)NC(=O)CSc1c2c(nc3ccccc13)CCCC2 (stereo not shown) — higher, -7.98%
- O=C(N/N=C/c1ccc([N+](=O)[O-])s1)c1cccnc1 — higher, 5.77%
- Cc1cc(C)nc(Sc2nc(C)nc3c2oc2ccccc23)n1 — higher, -1.57%
- CCc1ccc(S(=O)(=O)Nc2c(NC3CCCCC3)c3ccccc3oc2=O)cc1 — higher, -3.7%
- CC1CN(S(=O)(=O)c2ccc(C(=O)N3CCc4ccccc43)cc2)CC(C)O1 (stereo not shown) — higher, 15.9%
- CC(=O)Nc1ccc(NC(=O)c2cccc(S(=O)(=O)N(C)C3CCCCC3)c2)cc1 — higher, 6.97%
- Cc1ccc(NC(=O)c2cccc(S(=O)(=O)N(C)C3CCCCC3)c2)nc1 — lower, -34.7%
- CN(C1CCCCC1)S(=O)(=O)c1cccc(C(=O)Nc2ccccn2)c1 — lower, -53.7%
- c1ccc(-c2ccccc2OCCN2CCCC2)cc1 — higher, -26.6%
- Cc1ccc2c(c1)Sc1ccccc1CC2=O — higher, -20.9%
- Cl.O=C1Cc2ccccc2Sc2cc(OCCCN3CCCCC3)ccc21 — lower, -69.8%
- O=C1Cc2ccccc2Sc2ccc(O)cc21 — higher, 16.4%
- CN(C)CCOc1ccc2c(c1)Sc1ccccc1CC2=O.Cl — lower, -64.8%
- Cc1cccc2c1Sc1ccccc1CC2=O — higher, 0.0655%
- O=C1Cc2ccccc2Sc2ccc(Cl)cc21 — higher, 16%
- CN(C)CCCOc1ccc2c(c1)Sc1ccccc1CC2=O.Cl — lower, -74.3%
- Cc1cccc(OCCCN2CCCCCC2)c1 — higher, -28.2%
- Cl.O.O=C1Cc2ccccc2Sc2c(OCCN3CCCCC3)cccc21 — lower, -63.4%
- COc1cccc(OCCCN2CCCCC2)c1 — higher, -16.2%
- O=C1Cc2ccccc2Sc2ccccc21 — higher, 1.13%
- O=C(O)c1n[nH]c2ccccc12 — higher, -4.09%
- C[N+]1(CC(=O)NNc2c3ccccc3nc3ccccc23)CCOCC1.[Br-] — higher, 3.64%
- COC(=O)C(=Nc1ccccc1)/C(C(=O)C(=O)N(C)c1ccccc1)=C(\O)c1ccccc1 — higher, 22.7%
- CC1(C)CCCC2=C1CC1C(=O)N(Cc3cccnc3)C(=O)C1C2 (stereo not shown) — higher, -5.71%
- COc1ccc(-c2csc(-c3cc4ccccc4oc3=N)n2)cc1 — higher, -4.44%
- CCCC(=O)N1CCN(c2ccc(NC(=O)c3ccc(Br)o3)cc2)CC1 — higher, -8.1%
- COc1ccccc1NC(=O)C1CCN(S(=O)(=O)c2cccs2)CC1 — higher, -7.13%
- c1ccc2[nH]c(CN3CCCCC3)nc2c1 — higher, 1.41%
- Cc1ccnc(NC(=O)c2oc3ccccc3c2C)c1 — higher, 24.7%
- O=C(O)/C=C1\NC(=O)c2ccccc21 — higher, 17%
- CN(Cc1cn(C)nc1-c1ccccc1F)CC1CCN(Cc2ccccc2)CC1 — higher, -15.6%
- COCC1CCN(Cc2cn(Cc3ccccc3)nc2-c2cc3ccccc3o2)CC1 — lower, -76.6%
- COCC1CCN(Cc2cn(C)nc2-c2cccc(Cl)c2)C1 (stereo not shown) — higher, -2.21%
- COCC1CCCN(Cc2cn(Cc3ccccc3)nc2-c2cc3ccccc3o2)C1 (stereo not shown) — lower, -72.8%
- COCC1CCCN(Cc2cn(-c3ccccc3F)nc2-c2cc(C)sc2C)C1 (stereo not shown) — lower, -39.4%
- COCC1CCCN(Cc2nc(Cc3ccccc3)no2)C1 (stereo not shown) — higher, 11.6%
- CCCn1nnnc1SCC(=O)Nc1cccc(NC(=O)c2ccco2)c1 — lower, -34.8%
- COc1ccc(OC)c(NC(=O)c2cnc(Nc3ccccc3OC)c3ccccc23)c1 — higher, -7.53%
- CCN(CCCNC(=O)C1CCN(S(=O)(=O)CC)CC1)c1cccc(C)c1 — lower, -40.4%
- Nc1c(C(=O)Nc2ccc(Cl)c(C(=O)O)c2)sc2nc3c(cc12)CCCC3 — higher, -3.17%
- O=C(CSc1ccc2nnc(-c3ccccn3)n2n1)Nc1nccs1 — higher, -27.6%
- CC(C)(C)OC(=O)NCc1n[nH]c(=S)n1C1CC1 — higher, 14.5%
- COCCN(Cc1cc2cc3c(cc2nc1Cl)OCO3)C(=O)Nc1ccc(OC)cc1 — higher, 14.7%
- COCCN(Cc1cc2cc3c(cc2nc1Cl)OCO3)C(C)=O — higher, 3.81%
- COCCN(Cc1cc2cc3c(cc2nc1Cl)OCO3)C(=O)c1cccc(C)c1 — lower, -64.3%
- COCCN(Cc1cc2cc3c(cc2nc1Cl)OCO3)C(=O)c1ccc(C)cc1 — lower, -53.2%
- COCCN(Cc1cc2cc3c(cc2nc1Cl)OCO3)C(=O)Nc1ccccc1OC — higher, 16.3%
- CCOC(=O)c1c[nH]c2c(C)ccc(Cl)c2c1=O — higher, 20.9%
- Cc1ccc(S(=O)(=O)Nc2ccc3c(c2)nc(CCN2CCCCC2)n3C)cc1 — lower, -63.6%
- Cn1c(CCN2CCCC2)nc2cc(NS(=O)(=O)c3ccc(Cl)cc3)ccc21 — lower, -84%
- CC(C)C(=O)Nc1ccc2c(c1)nc(CCN1CCN(c3ccccc3)CC1)n2C — lower, -40.4%
- CC(=O)NCCc1nc2cc(NS(=O)(=O)c3ccc(Cl)cc3)ccc2n1C — higher, 10.4%
- Cn1c(CCNC(=O)c2ccco2)nc2cc(NS(=O)(=O)c3ccc(Cl)cc3)ccc21 — lower, -65.2%
- CCC(=O)Nc1ccc2c(c1)nc(CCN1CCN(c3ccccc3)CC1)n2C — lower, -33.5%
- Cn1c(CCNC(=O)c2ccco2)nc2cc(NS(=O)(=O)c3ccccc3)ccc21 — higher, -6.01%
- Cc1ccc(S(=O)(=O)Nc2ccc3c(c2)nc(CCN2CCCC2)n3C)cc1 — lower, -42.5%
- Cc1ccc(N2CCN(CCc3nc4cc(NS(C)(=O)=O)ccc4n3C)CC2)cc1 — lower, -59.8%
- Cc1ccc(S(=O)(=O)Nc2ccc3c(c2)nc(CCN2CCOCC2)n3C)cc1 — higher, -17.2%
